Experimental findings from publication PMC12136788 are described below.

T1: UNK ZnF1-3 (human, UniProt Q9C0B0 31-174)
T1 sequence: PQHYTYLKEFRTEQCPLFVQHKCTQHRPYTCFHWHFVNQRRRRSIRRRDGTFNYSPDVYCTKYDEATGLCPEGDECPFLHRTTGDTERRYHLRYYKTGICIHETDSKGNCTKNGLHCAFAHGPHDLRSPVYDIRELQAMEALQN

B1: chr1:163117127:163117128:-_ENSG00000143248_ENST00000313961|hu_mus|hu_hu_hu_mus_False|58_98 (ssRNA)
RNA: GGGAGUUCUACAGUCCGACGAUCUGCUACAAAGGAUGGAGGAAAUAUCACAGGGCAACUUUUGGAAGCCUGACCAGAUUACUACUUGAUUAGCUCCUUAUAAAAUUCAGAGCGCACAAAGCGGGGCAGAGAAUCCUUCUCCAUCAACAGAGGAUUGAGCAUCA
B2: chr18:90710673:90710674:+_ENSMUSG00000024614_ENSMUST00000025515|mus_mus|motif|central (ssRNA)
RNA: GGGAGUUCUACAGUCCGACGAUCACCUAAUAAAAAUUCUGAAAUUAGCUAAAAUGAAGGCAUCAAAAUUAACAAAUGAUCGGUAGUAAACAUUAUCACAAAAUACCCACUCUUAGACACGACUGCAUUCUGAUGAAAGAUGCGCAACAGAGGAUUGAGCAUCA
B3: chr2:176857141:176857142:-_ENSG00000144320_ENST00000272748|hu_mus|motif|central (ssRNA)
RNA: GGGAGUUCUACAGUCCGACGAUCUUUUUGCAAUCUCUGAUUUUUUUCUCUAAAUUCUUCCAAUGCUUGAAUUUCCUUAUCGGUAUUUUCUAGAACUUCUACUGUUGAAGGUUUUGCCCUCCAUCGAGAAAAUAAUCCACCCAUCAACAGAGGAUUGAGCAUCA
B4: 47141246_47141366_1218_CDS_ENSMUSG00000038291_ENSMUST00000170416|mouse|control|control (ssRNA)
RNA: GGGAGUUCUACAGUCCGACGAUCUUCUUCCUCACGCAUGAGCUUCUCAUACAGGUCGCUGACGAGGAAGGAGGGGUAAUACCGCUCCCUCAGCACCUCGGACACAUCGGCUUGGAUUUUGCUGAACACCUCGAUGCCUCUGUUCAACAGAGGAUUGAGCAUCA
B5: chr17:26875717:26875718:-_ENSG00000109103_ENST00000335765|hu_mus|FALSE|FALSE (ssRNA)
RNA: GGGAGUUCUACAGUCCGACGAUCACGGAUCUUGAACCUGACGAAGUCAAUCUUGUAGAUAUUUUCCUCAGGGGAGCACAGGUAGUCACCCGUGAUCCGCUGCAGCCCCAGCACAUCCUCCGGCCCGAUGGGCUGCUUGCCCUGCAACAGAGGAUUGAGCAUCA
B6: 230825810_230827160_2020_CDS_ENSG00000135775_ENST00000366669|human|control|control (ssRNA)
RNA: GGGAGUUCUACAGUCCGACGAUCGUUUAAUACAUCUGACACGGUUUCAUAGUACUUAUGAGUGCUUUCACUGAGAGUGCCUUCUAGCCACUGCUGAAUUAUUGCUUGUUUGAGCUUAUCCUUGUGUCCGCUCUGAAGCUGGAACAACAGAGGAUUGAGCAUCA
B7: chr2:242098653:242098654:+_ENSG00000115685_ENST00000406106|hu_mus|FALSE|FALSE (ssRNA)
RNA: GGGAGUUCUACAGUCCGACGAUCAUCAUAGAGAUCCAGUUCUCGAAGACUCUGCAGUUCUUCCAGGUUUUCAAUGCAUUUAAUUAGGUUUUGACGAAGGCAGAGUGACUUCACUUUCUUUAGCACCUCCAAGCCUUCAAUCUUCAACAGAGGAUUGAGCAUCA
B8: chr15:85259290:85259291:-_ENSG00000140612_ENST00000559729|hu_mus|FALSE|FALSE (ssRNA)
RNA: GGGAGUUCUACAGUCCGACGAUCAUUUAGGACUUGGUAGUACAGCUGCCUCUUGUUCAUCCGCCGCACAUCGUCUAGAAAGUCUAGAGACAGCAUGGUGAGAUGGAGAGCGCGACAACUAGCAGCCAAGAGGGCGCGAUAGAACAACAGAGGAUUGAGCAUCA
B9: chr8:90938390:90938391:+_ENSG00000164823_ENST00000451899|hu_hu|FALSE|FALSE (ssRNA)
RNA: GGGAGUUCUACAGUCCGACGAUCAAGAAUAUGAAGUACCUGUCAAGGUUUCAACGAUAAAAAUAUUUUUUAAAAGACCCUAUUUGGUAAUAAAUUAGAUUUAUACAAUUGAUAAUUUCAAAAUAAAUAAAAUCUGAGUUGUAACAACAGAGGAUUGAGCAUCA
B10: chr2:125083379:125083380:+_ENSMUSG00000027203_ENSMUST00000082122|mus_mus|FALSE|FALSE (ssRNA)
RNA: GGGAGUUCUACAGUCCGACGAUCUUAAAAAAAAUUACAAAUGAUACAGCAAUUAUGAUCAAAAACAGUUUUUGGAAGGCUAUAAUUUAAAUAAUACAACAACAACAAAAAAUCUAACUGUACCCUGGGUUUUACCAAGUCUGCCAACAGAGGAUUGAGCAUCA
B11: chr13:107772667:107772668:-_ENSMUSG00000021693_ENSMUST00000022204|mus_hu|motif|central (ssRNA)
RNA: GGGAGUUCUACAGUCCGACGAUCCAUUUCAUUAGGAGCUGAGUCAUCAAAGGCAUAAUCAAAACGAAAUGUUUGGUUUUCGGGGUACCUUGUUAAAUCUACUUUUUGUUUUGGUUCAUGUACCAUCACAACAUCUUUACUAGGCAACAGAGGAUUGAGCAUCA
B12: chr2:44571030:44571031:-_ENSG00000138078_ENST00000409411|hu_hu|FALSE|FALSE (ssRNA)
RNA: GGGAGUUCUACAGUCCGACGAUCUCUUAUCUUGGCAGCCACAUAUUUUUCAUCUGGAGCAACUCUGAUACAAUCAAUGAAGGGCUGGUCUAACUUAAGUUCCUCCAAAUUGAAUAAAACUUCAUAAUUAUCAUUGUCUGCUUCCAACAGAGGAUUGAGCAUCA
B13: chr2:125083379:125083380:+_ENSMUSG00000027203_ENSMUST00000082122|mus_mus|motif|central (ssRNA)
RNA: B10 RNA with U80G, A81G
B14: 5810229_5811228_1359_CDS_ENSG00000099219_ENST00000339450|human|control|control (ssRNA)
RNA: GGGAGUUCUACAGUCCGACGAUCAGUCUUAUGUUUGGGCUGCAAAAAUUUUUUGCCCAGGUACAAAACAACACCCAUUACCACCAUGUAGUUUAUGAUUGAGCCAAUACGAGAGGGGUAGGCAAUGACAAACAGGCCCAGCACCAACAGAGGAUUGAGCAUCA
B15: 2747543_2750058_4223_CDS_ENSG00000101596_ENST00000320876|human|control|control (ssRNA)
RNA: GGGAGUUCUACAGUCCGACGAUCUUGGUUUGAAGGCAUGAGCUUUAAAUUGCUAGCUUUUGUAAGACUUAUUUUAACAUGUUGUACCGGUGCUGGAUUAUCCCACUGAUCACAAAGUUGAACAAUAAUAGGGUUCUGUAAAUCCAACAGAGGAUUGAGCAUCA
B16: chrX:101157612:101157613:-_ENSMUSG00000056537_ENSMUST00000070705|mus_mus|motif|central (ssRNA)
RNA: GGGAGUUCUACAGUCCGACGAUCAAAUUAUCAGUAACAGGUUAGCAAUUCAUCUGGUACCGAAAUCAAAUGUUUAAGUCCGGAAAUGUUGUUUUUAAAAUAUUCUUUCCAUCCUGAAAGAGAAACUAGAGAAAAGGCAUGAUACAACAGAGGAUUGAGCAUCA
B17: chr8:13019523:13019524:+_ENSMUSG00000031442_ENSMUST00000123811|mus_mus|FALSE|FALSE (ssRNA)
RNA: GGGAGUUCUACAGUCCGACGAUCUUAAAGUUUUGAGGCCAGAGUACCACAAAAAAUGGCCAUGGGGUUAAUCCCUGUUUAAAAAAAAUCAAAAACUUAUAAAAGACGAGAGUCCCUUGACCCCCCCUUAGGCUGUUGGUAGCACAACAGAGGAUUGAGCAUCA
B18: chr8:90938390:90938391:+_ENSG00000164823_ENST00000451899|hu_hu|motif|central (ssRNA)
RNA: B9 RNA with U80G, A81G

Substitutions are numbered along the chain they refer to. In all, about 24,000 sequences were measured (“enrichment r”: median about 0.99, highest 2% from about 3.7 on). This excerpt belongs to a sample that is enriched for the highest values.

This assay has as its target T1, UNK ZnF1-3. Briefly: nsRBNS (natural sequence RNA bind-n-seq); RBNS binding buffer (assumed for nsRBNS): 25 mM Tris pH 7.5, 150 mM KCl, 3 mM MgCl2, 0.01% Triton X-100, 500 ug/ml BSA, 20 U/ml SUPERase-In, 4 C; UNK is unkempt and MSI1 is Musashi-1; names of the RNAs are library labels; protein concentration not given here; high values mean tight binding.
In the case of B1, the binding signal was found to be 1.55 enrichment R.
Then B2, with 1.85 enrichment R; and B3, with 0.366 enrichment R.
Then B4, with 0.729 enrichment R; and B5, with 0.51 enrichment R; and B6, with 0.468 enrichment R.
For the molecule B7, the binding signal came out at 0.6 enrichment R.
For the molecule B8, the binding signal was 0.618 enrichment R.
In the case of B9 it was 2.3 enrichment R; in that of B10, 4.2 enrichment R.
Regarding B11, the binding signal is 1.02 enrichment R.
Take B12: the binding signal stood at 1 enrichment R.
In turn, B13 gave a binding signal of 4.51 enrichment R.
B14 had a binding signal of 1.77 enrichment R.
Molecule B15 returned a binding signal of 1.18 enrichment R.
In turn, B16 had a binding signal of 1.32 enrichment R.
Then B17, with 4.16 enrichment R; and B18, with 6.04 enrichment R.
